# Laboratory results published in ChEMBL document CHEMBL4513216, “Probing the Open Global Health Chemical Diversity Library for Multistage-Active Starting Points for Next-Generation Antimalarials” (ACS Infect Dis, 2020).
# The whole screen tested about 69,000 compounds, of which about 8,600 (12%) showed an effect of 50% or more. Shown is part of a subset that was picked to be rich in strong results.
# Tested on: Plasmodium berghei
# Assay: Screen against P. berghei liver stage (PbLuc), transformed with Luciferase, at 10uM
# Format: functional, HepG2
# Details: tested at 10 uM
row,Compound,INHIBITION
1,COc1ccc(Cl)cc1NCc1cc(C)on1,11.783%
2,CCOc1cc([C@H]2N[C@@H](c3nc(C)cs3)Cc3ccsc32)ccc1OC,75%
3,CCCc1ccc(S(=O)(=O)NCCNC(=O)c2ccoc2)cc1,5.05%
4,Fc1cnc(N2C[C@@H](OCC3CCOCC3)[C@H]3OCCC[C@H]32)nc1,44.4%
5,Cc1csc(C(Cc2ccsc2)NC(=O)C2CCN(S(C)(=O)=O)CC2)n1 (centres undefined),-11.7%
6,CSc1nccc(N2CCN(C)C3(CCNC(=O)CC3)C2)n1 (centres undefined),-17.7%
7,CCc1cnc(N)nc1N1CCCC2(CCOCC2)C1,-3.77%
8,Cc1ccc(CC(=O)N2CCCC(n3ccnc3C(C)C)C2)cn1 (centres undefined),-9.19%
9,NC(=O)c1ccccc1Oc1cccc(C2CCCNC2)n1 (centres undefined),-13.2%
10,O=C(c1cnccn1)N1CCCC2(CCN(c3ccccn3)C2)C1 (centres undefined),-16.1%
11,CSc1ccccc1C(C(=O)O)N1CCN(Cc2ccccn2)CC1 (centres undefined),33.5%
12,CCN(CC)S(=O)(=O)N1CCc2nc(C3CCNCC3)ncc2C1,32.3%
13,COCC(=O)N1CCN(C)C(=O)C(Cc2ccccc2-c2cccs2)C1 (centres undefined),-20.6%
14,O=C(C1CCCCC1)N1C[C@@H]2CCN(c3cnccn3)C[C@@H]2C1,-15.9%
15,CC(C)COc1cncc(NC(CO)c2ccco2)n1 (centres undefined),45.6%
16,N#CC1(NC(=O)c2ccc(-c3nc(C4CC4)n[nH]3)cc2)CC1,8.38%
17,Cc1cc(C(=O)NS(=O)(=O)Cc2ccon2)c(C)n1C(C)C,56.1%
18,CCc1n[nH]c(C2CN(Cc3nnc(C4CC4)n3C)CCO2)n1 (centres undefined),-17.5%
19,Cc1cccc(N2CCC(N3CCC4(CCCNC4=O)C3)CC2)c1C (centres undefined),32.7%
20,CC(C)NC(=O)NCC1(COc2cnccn2)C[C@@H](O)[C@@H](O)C1 (some centres undefined),45.2%
21,CCN(CC)CC1CCN(C(=O)CCn2cccn2)CC1,17.15%
22,CN1CCN(c2ccnc3c(F)cc(Br)cc23)CC1,62.8%

row,Compound,INHIBITION
1,CC(C)C(=O)NCCNC(=O)C12CCC(=O)N1c1cc(Cl)ccc1S2 (centres undefined),57.6%
2,O=S(=O)(c1cccnc1)N1C[C@H]2CC[C@@H](C1)N(Cc1ccccc1)C2,18.6%
3,COc1ccc(-n2cc(CNC(=O)c3cc[nH]n3)nn2)cc1,-120%
4,COCC1CC2(CCN(C(=O)c3cncc(C)c3)CC2)CO1 (centres undefined),-26.1%
5,OC(CN(Cc1ccccc1)Cc1cccnc1)c1cccs1 (centres undefined),57.2%
6,Cc1ccsc1C(=O)N1CCC(O)(CN2CCc3ccccc3C2)C1 (centres undefined),33.7%
7,Cc1nc(NC(=O)N[C@H](CO)c2ccccc2)sc1C,7.3%
8,Cc1csc([C@@H]2C[C@@H]3CCN(C(=O)c4cc(C)on4)C[C@H]3O2)n1,5.53%
9,O=C1CCCN1CC1CN(CC2CCOCC2)Cc2nccn2C1 (centres undefined),57.4%
10,Cc1ccc(CN2Cc3c(C(=O)N4CCCC4)nn(C)c3C2)s1,-30.6%
11,CCN(C(=O)CN1CCCC1c1c(C)nn(C)c1OC)C1CC1 (centres undefined),-23.3%
12,CN(Cc1cccnc1)[C@@H]1CN(C(=O)CC2CC2)[C@@H]2CCCO[C@H]12,-31%
13,CCc1ncc2c(n1)CN(Cc1nc(-c3cccs3)no1)CC2,28.8%
14,CCN(CC)CC(=O)N1CCN(c2nc(C)cc(OC)n2)CC1,2.54%
15,CC(C)NC(=O)N(Cc1cc(O)nc2ccccc12)C(C)C,-10.3%
16,Cn1cc(CNC2CCc3c(ccc(=O)n3Cc3ccncc3)C2)cn1 (centres undefined),42.1%
17,Cc1nnc(NC(=O)NCC(C)N2CCOCC2)s1 (centres undefined),2.05%
18,CCc1nnc(CN2CCC(N3CCN(CC)C3=O)CC2)o1,-27.8%
19,Cc1ccc(N2CCCN(C(=O)CCC3CCCO3)CC2)nn1 (centres undefined),-14.6%
20,O=C(O)c1cc(C=Cc2ccc3ccccc3c2)ncn1,-57%
21,O=C(c1cccs1)N1C[C@@H]2OCCN(CC3CCCO3)[C@@H]2C1 (some centres undefined),-17.1%
22,CNC(=O)c1ncn2c1CN(CCC(C)C)S(=O)(=O)c1ccccc1-2,64.9%

row,Compound,INHIBITION
1,C[C@@H]1CN(C2CCCCC2)CC[C@@]1(O)C1CCOCC1,57.7%
2,CN(Cc1nnc2n1CCC2)C(=O)c1ccc2c(c1)OCCO2,-2.53%
3,CC(C)c1cc(C(=O)N(C)Cc2cccc3ncccc23)n(C)n1,67.2%
4,COCCN(Cc1cnn(C)c1)CC1CCOC1 (centres undefined),19.8%
5,CN1C[C@H](c2ccccc2)[C@H]2CN(C(=O)Cc3ccc(O)cc3)CC[C@H]21,27.35%
6,O=C(CCc1ccsc1)Nc1cnccc1O,-3.43%
7,O=C1C(Sc2nnnn2C2CC2)CCN1c1ccccc1Cl (centres undefined),11.4%
8,CCOc1ncccc1NC(=O)N1CCC(n2cncn2)CC1,-2.98%
9,COc1ncnc(N)c1CNCCOc1ccccc1Cl,21.3%
10,Cc1cc(-c2cnn(CCNC(=O)Cc3ccccn3)c2C2CC2)on1,60.4%
11,COc1nn(C)c2c1CCCN(C(=O)c1c[nH]cn1)C2,14%
12,CN1N=C(C(=O)N(Cc2ccco2)C2CCCC2)CCC1=O,46.1%
13,CN1CCN(c2ncnc3c2CCN(S(=O)(=O)C2CC2)CC3)CC1,29.4%
14,CN1C(=O)C2(CCN(C(=O)c3ccccc3)CC2)c2cccc(F)c21,43.8%
15,CN1CC(c2cc(O)nc(NCc3cccc(F)c3)n2)CC1=O (centres undefined),-34.6%
16,Cn1cccc1C(=O)COc1ccc(S(N)(=O)=O)cc1,-55.3%
17,CCN(Cc1cccc(F)c1)Cn1nc(C)c2c(C)onc2c1=O,11.4%
18,CN(Cc1cn2c(n1)CN(CC1CC1)CC2)Cc1ccco1,8.53%
19,CC(C)C(=O)NC1CCN(Cc2cccc3c2OCCO3)CC1,6.81%
20,O=S(=O)(C1CC1)N1CCOCC2(CCN(c3ccccn3)C2)C1 (centres undefined),-26.1%
21,O=C1CCc2cc(S(=O)(=O)NC(=O)c3ccc4c(c3)CCO4)ccc2N1,44.7%
22,COCC(NC(=O)c1ccc[nH]1)c1cccc(C(F)(F)F)c1 (centres undefined),51.3%

row,Compound,INHIBITION
1,O=C(NCc1ccccc1OCC1CC1)C1CCOC1 (centres undefined),56.5%
2,CC(=O)N1CCC2(CC1)c1ncc(-c3ccccc3)n1CCN2C,43%
3,Cc1cc(C)n(C2CCCN(C(=O)c3cccc4c3OCO4)C2)n1 (centres undefined),23.7%
4,Cc1nc(C)n(C2CCCN(C(=O)c3ccc(OC(C)C)nc3)C2)n1 (centres undefined),5.907%
5,O=C(c1cscn1)N1CC[C@@H]2[C@@H]1CCN2CC1CCOCC1,-41%
6,Cc1cccc(N2CCN(C(=O)NC(C)c3nncn3C)CC2)c1 (centres undefined),-38.2%
7,Cc1cc(CNC(=O)C2CC(=O)N(CCN(C)C)C2)cc(C)n1 (centres undefined),16.5%
8,CC(C)OCCCNC(=O)CN1C=Nc2ccccc2S1(=O)=O,12.7%
9,CCC(C)Nc1ccc(-c2nc(-c3cccc(OC)c3OC)no2)cn1 (centres undefined),33.9%
10,COCCN(C)C(=O)Nc1ccc2c(ccn2CCOC)c1,58.4%
11,O=C(NCC1(CO)CC1)c1nnn(-c2ccc(F)cc2)c1C1CC1,78.2%
12,CC(c1cccc(-c2ncccc2C#N)c1)N(C)C (centres undefined),19.3%
13,CCc1cnc(CN(C)C(=O)NC2CCN(C)C2=O)s1 (centres undefined),68.2%
14,O=C(Nc1cccc(F)c1)NC1CCN(Cc2ccncc2)CC1,45.4%
15,CC(C)NC(=O)[C@@H]1CC[C@@H]2[C@@H](CCN2Cc2ccc3ccccc3n2)O1,31.9%
16,CCCS(=O)(=O)N1CCN(CCCO)CC1,11.5%
17,CNC(=O)COc1ccc(CNCc2cc(F)ccc2F)cc1,-4.12%
18,COc1ccsc1C(=O)NC1CCN(c2ccc(C#N)cc2)CC1,52.6%
19,CN(C)S(=O)(=O)N1C[C@@H](Oc2ccccn2)[C@H]2OCCC[C@H]21,-4.74%
20,CCn1ncc(-c2cc(C(F)F)n3nc(CCC(=O)O)nc3n2)c1C,20.4%
21,O=C(OC1CCC1)c1ncccc1OCC(F)(F)F,8.08%
22,CC(C)CNC(=O)N1CC[C@@H]2CN(Cc3cccnc3)S(=O)(=O)[C@@H]2CC1,32.1%

row,Compound,INHIBITION
1,CCc1n[nH]c(C2CN(Cc3nnc(C4CCC4)o3)CCO2)n1 (centres undefined),9.14%
2,CC(=O)N[C@@H]1CN(Cc2ccco2)C[C@H]1c1ccc(C)o1,32.8%
3,Cn1c(CN2CCOC(CNc3cccnn3)C2)nnc1C1CC1 (centres undefined),-16%
4,Cc1nc(CN2C(=O)CCC23CCN(c2ncccn2)CC3)cs1,-38.1%
5,O=C1Nc2ccccc2CC12CCN(CCO)C2 (centres undefined),-36.2%
6,Cc1cc(NC(=O)N(C)CCN2CCN(c3ccccc3)CC2)on1,35.5%
7,O=C1[C@H]2CN(Cc3ccc(F)cc3)C[C@H]2CN1CCN1CCCC1,3.81%
8,CCc1nc(C)sc1CN1C[C@@H](C)[C@@](C)(O)C1,14.9%
9,O=C(NCCNc1ncccn1)N1CCCC1c1ccc(F)cc1 (centres undefined),6.11%
10,Cc1cccc(C(=O)N(CC(=O)O)CC(C)C)c1,28.1%
11,CC(C)C1CN(S(=O)(=O)C2CC2)CCCN1Cc1ccc(F)cc1 (centres undefined),45.6%
12,Cn1cccc1C(=O)N1CC[C@@H]2[C@@H]1CC(=O)N2CC1CCOCC1,51.2%
13,CCCN1C[C@@H]2CC[C@H]1CN(C(=O)c1ccc(N(C)CCO)cc1)C2,43.9%
14,O=C(NCCCn1ccnc1)C1CCC(=O)N1Cc1cccs1 (centres undefined),13.9%
15,CNC(=O)COC1COC2(CCN(c3ccc(C#N)cc3)CC2)C1 (centres undefined),64.9%
16,CNC(=O)c1csc(-c2cccnc2)n1,-17.2%
17,Cc1nc(CN2CCC(C(=O)O)(n3ccc(-c4ccco4)n3)CC2)co1,5.14%
18,Cc1nccn1CCN(C)c1cc(C(C)C)nc2ccnn12,51.3%
19,O=C1CC[C@H]2[C@H](CCN2c2ncccn2)N1c1ccccc1,55.4%
20,Cc1ccccc1OCC(=O)N1CC[C@]2(C[C@@H](OCC3CC3)CO2)C1,-0.813%
21,COc1ccc2c(c1)CCCN2C(=O)NC1CCCCNC1=O (centres undefined),44.3%
